Source: PubChem BioAssay (NCI)
This is part of a sample that, as a whole, favours compounds with a hit. Of some 83,000 tested, about 20% had one in any assay.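 The endpoint reported here, percent growth, reads 100 for growth as untreated, 0 for no net growth and -100 for all cells dead.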 Unmarked numbers belong to inactive results. The source made the active and inactive calls. The calls were made as follows: active = growth percent below 10; inactive = the rest.

Assays:
Assay in all cases: NCI-60 one-dose screen, 48 h (100 = growth as untreated, 0 = no growth, -100 = all killed)
NCI-H23 lung = settings: 10 µM unless noted
NCI-H226 lung = settings: 10 µM unless noted
NCI-H322M lung = settings: 10 µM unless noted
HOP-62 NSCLC = settings: 10 µM unless noted
NCI-H460 lung = settings: 10 µM unless noted
HOP-92 NSCLC = settings: 10 µM unless noted
NCI-H522 lung = settings: 10 µM unless noted
A549/ATCC NSCLC = settings: 10 µM unless noted
786-0 renal = settings: 10 µM unless noted
COLO 205 colon = settings: 10 µM unless noted
DU-145 prostate = settings: 10 µM unless noted
K-562 leukemia = settings: 10 µM unless noted
MALME-3M melanoma = settings: 10 µM unless noted
MDA-MB-231 breast = settings: 10 µM unless noted
RXF 393 renal = settings: 10 µM unless noted
SF-268 CNS = settings: 10 µM unless noted
SF-295 CNS = settings: 10 µM unless noted
SF-539 CNS = settings: 10 µM unless noted
UACC-257 melanoma = settings: 10 µM
M14 melanoma = settings: 10 µM unless noted

Row | SMILES | growth (NCI-H23 lung) | growth (NCI-H226 lung) | growth (NCI-H322M lung) | growth (HOP-62 NSCLC) | growth (NCI-H460 lung) | growth (HOP-92 NSCLC) | growth (NCI-H522 lung) | growth (A549/ATCC NSCLC) | growth (786-0 renal) | growth (COLO 205 colon) | growth (DU-145 prostate) | growth (K-562 leukemia) | growth (MALME-3M melanoma) | growth (MDA-MB-231 breast) | growth (RXF 393 renal) | growth (SF-268 CNS) | growth (SF-295 CNS) | growth (SF-539 CNS) | growth (UACC-257 melanoma) | growth (M14 melanoma)
1 | COc1cc(Cn2c(-c3nonc3N)nc3ccccc32)ccc1C | 25.1% | 50.3% | 58.8% | 30.5% | 11% | 39.8% | -20% (active) | 24.2% | 40.3% | -9.7% (active) | 13.8% | 10.4% | 80.7% | 22.3% | -8.35% (active) | 40.3% | 26% | -32.8% (active) | 65.2% | 14%
2 | COc1ccc(OC)c(-c2ccc(-c3ccccc3N)c3[nH]c4ccccc4c23)c1 | 74.5% | 75.2% | 90.1% | 80.9% | 92.3% | 80.8% | 56.9% | 68.7% | 83.6% | 87.5% | 89.6% | 76.2% | 85% | 74.1% | 98.2% | 79.1% | 99.4% | 93.2% | 85% | 84.6%
3 | CCCCCc1c(C)[nH]c(/C=c2\[nH]/c(=C3/C=c4ccccc4=N3)cc2OC)c1C | -42.1% (active) | -16.4% (active) | -8.17% (active) | -56.7% (active) | 2.12% (active) | -56.8% (active) | -45.8% (active) | -21.8% (active) | -68.3% (active) | -76.5% (active) | 5.25% (active) | -9.81% (active) | -65% (active) | -80.5% (active) | -46.7% (active) | -38.3% (active) | -60.2% (active) | -67.1% (active) | -42.4% (active) | -81.6% (active)
4 | COc1cc(OC)c(C(=O)/C=C/c2cccc(C(F)(F)F)c2)c(OC)c1 | 5.06% (active) | 25.1% | 13.2% | 18.7% | -1.87% (active) | 2.76% (active) | -31.8% (active) | 6.1% (active) | 13.4% | 12.9% | 11.6% | 11.8% | 51.4% | 20.7% | -12.9% (active) | 14.7% | 17.4% | -0.21% (active) | 31.3% | 9.53% (active)
5 | CC(C)(C)OC(=O)N[C@@H](Cc1ccccc1)C(=O)N(Cc1ccccc1)C1(C(=O)NCc2ccccc2)CCN(Cc2ccccc2)CC1 | 49.3% | 70% | 64.3% | 56.2% | 26.6% | -8.51% (active) | 43.7% | 24.8% | 51.7% | 16.3% | 75.6% | 11% | 25.6% | 22.9% | 61.9% | 58.5% | 39.2% | 47.2% | 24.2% | 40.2%
6 | COc1cccc(/C=C/C(=O)c2sc(Nc3ccc(O)cc3)nc2C)c1 | 92.3% | 107% | 93.5% | 107% | 105% | 107% | 24.9% | 88.2% | 80.2% | 115% | 94.9% | 79.1% | 95% | 105% | 84.6% | 61.2% | 104% | 74.5% | 85% | 95.4%
7 | COc1c(NC[C@H]2OC(O)[C@H](O)[C@@H](O)[C@@H]2O)c(=O)c1=O (stereo not given in full) | 97% | 98.3% | 98% | 102% | 104% | 95.6% | 114% | 94.2% | 102% | 112% | 115% | 96.4% | 92.9% | 106% | 96.6% | 102% | 107% | 94.1% | 102% | 108%
8 | O=C(NNC(=S)Nc1ccccc1)c1ccccn1 | 73.1% | 43.4% | 23.3% | 37.9% | 21.2% | 16.7% | 69% | 24.3% | 22.6% | 22.5% | 42.9% | 28.6% | 24.2% | 43.5% | 35.4% | 36.7% | 42.1% | 31.5% | 18.9% | 25.3%
